The nature of assay [1]: qHTS profiling for inhibitors of Plasmodium falciparum (3D7) proliferation (AID 743322).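 Note: infected erythrocytes exposed to compound for 72 h before lysis; 100% = DMSO vehicle wells and 0% = 0.29 µM artemisinin.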 The conditions noted are these: P. falciparum 3D7 proliferation; at 28.7 µM (top of the series). An outline of the steps: (§1)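 Parasite DNA was quantified by SYBR Green I fluorescence (ex 485, em 535 nm) after overnight lysis in saponin/Triton buffer at room temperature. Cultures at 0.3% parasitemia and 2.5% hematocrit were first exposed to compound for 72 h at 37 C; signals were normalised to artemisinin (0.29 uM) and vehicle wells.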

A short description of assay [2]: qHTS profiling for inhibitors of Plasmodium falciparum (DD2) proliferation (AID 743323). The conditions noted are these: lower = more inhibition; at 28.7 µM (top of the series). An outline of the steps:
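Parasite proliferation measured via DNA-dye fluorescence, as uninfected erythrocytes lack DNA. Cultures at 0.3% parasitemia and 2.5% hematocrit incubated 72 h with compound; signal scaled between vehicle and 0.29 uM artemisinin wells.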
For orientation: Quantitative high-throughput screening tests each substance at several concentrations.

Assay [3] is described as follows: qHTS profiling for inhibitors of Plasmodium falciparum (HB3) proliferation (AID 743324; active = well fitted curve in the direction sought with a large enough effect; an effect the other way counts as inactive or inconclusive;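 note: 100% = DMSO vehicle wells and 0% = artemisinin-treated control wells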). The conditions noted are these: Plasmodium falciparum HB3 blood-stage proliferation; at 28.7 µM (top of the series). An outline of the steps: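 SYBR Green fluorescence (485 ex/535 em) of lysed cultures, incubated overnight at room temperature in the dark, quantifies parasite DNA. Infected erythrocytes at 0.3% parasitemia and 2.5% hematocrit were exposed 72 h; values normalized to DMSO and 0.29 uM artemisinin controls.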

The nature of assay [4]: qHTS profiling of the MIPE4 collection as inhibitors of Plasmodium falciparum (3D7) proliferation (AID 743344).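 Note: scaled between DMSO vehicle wells and 0.29 µM artemisinin as full inhibition.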 The conditions noted are these: P. falciparum 3D7 in erythrocytes, SYBR Green DNA fluorescence, 72 h; at 28.5 µM (top of the series) unless noted. An outline of the steps: as §1
Assay [5] is described as follows: qHTS profiling of the MIPE4 collection as inhibitors of Plasmodium falciparum (DD2) proliferation (AID 743345). The conditions noted are these: P. falciparum Dd2 in erythrocytes, SYBR Green DNA, 72 h; at 28.5 µM (top of the series) unless noted. An outline of the steps: as §1
A short description of assay [6]: qHTS profiling of the MIPE4 collection as inhibitors of Plasmodium falciparum (DD2) proliferation (Rep 2) (AID 743346). The conditions noted are these: P. falciparum Dd2 in erythrocytes, SYBR Green DNA, 72 h; at 28.5 µM (top of the series) unless noted. In short, it runs like this:
as §1

Assay [7] is described as follows: qHTS profiling of the MIPE4 collection as inhibitors of Plasmodium falciparum (HB3) proliferation (AID 743347).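 Note: plate controls were DMSO vehicle wells for no effect and artemisinin wells for full effect.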 Particulars: P. falciparum HB3 in erythrocytes, SYBR Green DNA, 72 h; at 28.5 µM (top of the series) unless noted. An outline of the steps: as §1
The nature of assay [8]: High-throughput drug toxicity screening in the BPDCN cell line Gen2.2 (AID 1224824).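 Note: cells exposed to compounds for 48 h before reading.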 The conditions noted are these: Gen2.2 BPDCN cells; at 45.8 µM (top of the series) unless noted. An outline of the steps:
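Seed 500 exponentially growing Gen2.2 cells/well; add compounds by pin tool; incubate 48 h, 37 °C, 5% CO2; add CellTiter-Glo, 15 min RT; read luminescence. % activity vs DMSO (100%) and bortezomib (0%).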

The nature of assay [9]: High-throughput drug toxicity screening in the BPDCN cell line Cal-1 (AID 1224825). The conditions noted are these: Cal-1 BPDCN cell viability, qHTS; at 45.8 µM (top of the series) unless noted. An outline of the steps: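 Viability of the BPDCN line Cal-1 is measured as ATP-based luminescence (CellTiter-Glo) following 48 h incubation with compounds. Percent activity uses DMSO-treated wells as 100% and 9.2 uM bortezomib as 0%.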

The nature of assay [10]: qHTS assay for measurement of the activity of small molecule inhibitors on Zika virus induced Caspase-3 activity in human iPSC derived neural progenitor cells (hNPCs) (AID 1224857; active = well fitted curve in the direction sought with a large enough effect; an effect the other way counts as inactive or inconclusive; note: % of control where 0% means no effect; nearly all actives have a fitted effect of over 65% in size). An outline of the steps:
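hNPCs seeded 350 cells/well, cultured 16–20 h; compounds added 1 h before ZIKV (2 FFU/cell), 37 C 6 h. Caspase-Glo 3/7 luminescence after 30 min RT; % inhibition from induction scaled to uninfected (0%) and infected (100%) wells.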

The nature of assay [11]: qHTS assay for measurement of the activity of small molecule inhibitors on Zika virus induced Caspase-3 activity in human astrocytoma cells (AID 1224859; active = well fitted curve in the direction sought with a large enough effect; an effect the other way counts as inactive or inconclusive;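 note: plate controls were ZIKV-infected untreated cells for no effect and uninfected cells for full effect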). In short, it runs like this: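 Luminescence read-out (Caspase-Glo 3/7, 30 min RT) of caspase activity in SNB-19 cells infected 6 h with ZIKV, 2 FFU/cell, after 1 h compound pretreatment; % inhibition from induction normalised to uninfected (0%) and infected (100%) wells.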

The nature of assay [12]: qHTS Assay for Identifying Gametocytocidal Compounds (AID 743244; active = well fitted curve in the direction sought with a large enough effect; an effect the other way counts as inactive or inconclusive; note: potency is the fitted concentration of half-maximal effect;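 for max response: % is set by controls: 0 for no effect and ±100 for the full control effect; actives lower the fluorescent signal which means gametocytes are killed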). Particulars: P. falciparum 3D7 stage III-V gametocytes, alamarBlue, 72 h; max response: stronger effect = lower value. An outline of the steps:
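P. falciparum 3D7 stage III–V gametocytes (20,000 cells/well) were exposed to compounds for 72 h at 37 °C, 5% CO2. AlamarBlue was then added for 24 h; decreased resorufin fluorescence (Ex 525/Em 598 nm) indicated loss of viability.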

Inconclusive results are not listed. The source made the active and inactive calls. Unless noted, the rule behind the calls is not given here.

On to `O=C(c1ccc(Nc2nccc(-c3cc4ccccc4s3)n2)cc1)N1CCC(N2CCCC2)CC1`, for which the remaining parasite growth % (stronger effect = lower value) in assay [1] is -2.23%. The activity, percent of control in assay [2] is -0.895%. For the same compound, in [3], the remaining proliferation (% of control), lower = more inhibition was -1.21%. Also, the parasite growth, % of DMSO control in [4] is 4.58%. The same compound registered a parasite growth remaining, % of DMSO control (lower = more inhibition) in assay [5] of 6.27%. Moreover, the parasite growth, % of control (lower = inhibition) in assay [6] turned out to be 18.7%. The same compound came in with a growth, % of control in assay [7] of 4.99%. Moreover, the cell viability, % of control (lower = more cytotoxic) in [8] amounted to 11.5%. For the same compound, the viability (% of control) in assay [9] was 3.16%. The Potency result in assay [10] and in assay [11] was “inactive” throughout.

For `COC(=O)c1ccc2c(C(=Nc3ccc(N(C)C(=O)CN4CCN(C)CC4)cc3)c3ccccc3)c(O)[nH]c2c1`, the remaining parasite growth % (stronger effect = lower value) in assay [1] amounted to 0.245%. Besides, in [2], the activity, percent of control amounted to 0.784%. The remaining proliferation (% of control), lower = more inhibition in assay [3] was 0.135%. In assay [4], this compound had a parasite growth, % of DMSO control of 6.36%. In [5], this compound displayed a parasite growth remaining, % of DMSO control (lower = more inhibition) of 6.24%. The compound further yielded a parasite growth, % of control (lower = inhibition) in assay [6] of 13.4%. Further, the cell viability, % of control (lower = more cytotoxic) in assay [8] came out at 213%. In addition, in assay [9], the viability (% of control) is 71.4%. The Potency entry in assay [10] and in assay [11] was “inactive” in each case.

In the case of `CN1c2cc(O)c(N=NC(N)=O)cc2CC1S(=O)(=O)O` (configuration not stated), the max response in [12] is 13% (inactive). Further, the parasite growth, % of control (lower = inhibition) in assay [6] is 19.7%. Besides, the cell viability, % of control (lower = more cytotoxic) in assay [8] was found to be 170%. Further, in assay [9], the viability (% of control) came out at 126%. Further, the Potency entry in assay [10] and in assay [11] was “inactive” throughout.

In the case of `CN1CCN(c2cc(C(=O)Nc3ccc4c(c3)-c3c(c(C(N)=O)nn3-c3ccc(F)cc3)CC4)c(Cl)cn2)CC1`, the remaining parasite growth % (stronger effect = lower value) in [1] is -2.46%. In addition, in assay [2], the activity, percent of control was 0.473%. For the same compound, in [3], the remaining proliferation (% of control), lower = more inhibition is -0.224%. For the same compound, the parasite growth, % of DMSO control in assay [4] is 4.93%. This compound also returned a parasite growth remaining, % of DMSO control (lower = more inhibition) in [5] of 7.41%. In assay [6], this compound showed a parasite growth, % of control (lower = inhibition) of 16.2%. For the same compound, in [7], the growth, % of control is 3.51%. In assay [8], the cell viability, % of control (lower = more cytotoxic) was 5.17%. In addition, the viability (% of control) in assay [9] amounted to 3.02%. Besides, the Potency entry in assay [10] and in assay [11] was “inactive” throughout.

`CC(C)CC(=O)Nc1n[nH]c2c1CN(C(=O)C1CCN(C)CC1)C2(C)C`: in assay [12], the Potency is 18.7 µM (active). Further, the remaining parasite growth % (stronger effect = lower value) in assay [1] stood at 9.49%. Besides, the activity, percent of control in assay [2] was determined as 13.7%. For the same compound, the parasite growth, % of DMSO control in assay [4] came to 5.43%. The compound also returned a parasite growth remaining, % of DMSO control (lower = more inhibition) in [5] of 19.3%. The parasite growth, % of control (lower = inhibition) in [6] worked out at 34.2%. In addition, the growth, % of control in [7] came to 5.85%. Also, the cell viability, % of control (lower = more cytotoxic) in [8] is 3.03%. The viability (% of control) in assay [9] stood at 2.15%. Moreover, the Potency entry in assay [10] and in [11] was “inactive” throughout.

`CN1CC[C@@H](c2c(O)cc(O)c3c(=O)cc(-c4ccccc4Cl)oc23)[C@@H](O)C1`: in assay [1], the remaining parasite growth % (stronger effect = lower value) stood at 3.4%. For the same compound, the activity, percent of control in [2] amounted to 4.17%. Besides, the remaining proliferation (% of control), lower = more inhibition in [3] came to 4.58%. For the same compound, the parasite growth, % of DMSO control in assay [4] turned out to be 8.91%. Also, the parasite growth remaining, % of DMSO control (lower = more inhibition) in assay [5] is 13.5%. Moreover, in [6], the parasite growth, % of control (lower = inhibition) stood at 9.93%. Also, the growth, % of control in assay [7] worked out at 11.3%. For the same compound, the cell viability, % of control (lower = more cytotoxic) in assay [8] came out at 7.16%. In addition, the viability (% of control) in assay [9] came to 5.59%. Moreover, the Potency entry in [10] and in [11] was “inactive” in each case.

For `Nc1nc(Nc2ccc(S(N)(=O)=O)cc2)nn1C(=O)c1c(F)cccc1F`, the Potency in assay [12] was 11.8 µM (active). Besides, the remaining parasite growth % (stronger effect = lower value) in [1] was found to be 14.8%. Also, in assay [3], the remaining proliferation (% of control), lower = more inhibition turned out to be 10.9%. This compound showed a parasite growth, % of DMSO control in assay [4] of 16.5%. The compound further displayed a parasite growth remaining, % of DMSO control (lower = more inhibition) in assay [5] of 11.8%. This compound also came in with a parasite growth, % of control (lower = inhibition) in assay [6] of 14.1%. This compound yielded a growth, % of control in assay [7] of 9.06%. The cell viability, % of control (lower = more cytotoxic) in [8] came to 13.3%. For the same compound, in [9], the viability (% of control) came out at 6.01%. For the same compound, the Potency entry in assay [10] and in [11] was “inactive” throughout.

On to `Cc1[nH]c2ccccc2c1CCNCc1ccc(C=CC(=O)NO)cc1`, for which the Potency in [12] was 1.18 µM (active). The remaining parasite growth % (stronger effect = lower value) in assay [1] was -0.764%. Also, the remaining proliferation (% of control), lower = more inhibition in assay [3] was -0.887%. In addition, in assay [4], the parasite growth, % of DMSO control amounted to 4.38%. The compound also returned a parasite growth remaining, % of DMSO control (lower = more inhibition) in [5] of 7.14%. In assay [7], this compound registered a growth, % of control of 2.36%. Moreover, the cell viability, % of control (lower = more cytotoxic) in assay [8] came out at 7.87%. The viability (% of control) in assay [9] came out at 7.62%. Further, the Potency entry in assay [10] and in [11] was “inactive” throughout.

Turning to `O=C(O)[C@H](Cc1c[nH]c2ccccc12)N1C(=O)c2ccccc2C1=O`, in [12], the max response is 33.4% (inactive). Further, the remaining parasite growth % (stronger effect = lower value) in assay [1] came out at 105%. Also, the remaining proliferation (% of control), lower = more inhibition in assay [3] turned out to be 85.6%. The same compound displayed a parasite growth, % of DMSO control in [4] of 99.6% [at 57.5 µM]. This compound also returned a parasite growth remaining, % of DMSO control (lower = more inhibition) in assay [5] of 98.7% [at 57.5 µM]. In assay [6], this compound registered a parasite growth, % of control (lower = inhibition) of 77% [at 57.5 µM]. In assay [7], this compound had a growth, % of control of 106% [at 57.5 µM]. Also, the cell viability, % of control (lower = more cytotoxic) in assay [8] stood at 151% [at 92.2 µM]. In assay [9], the viability (% of control) was found to be 104% [at 92.2 µM]. Also, the Potency entry in [10] and in assay [11] was “inactive” in each case.

The values above are taken from PubChem BioAssay (NCATS).
